Shown are actives, neighbours in structure and some others; about 11% of the full set was active somewhere.
ALDH1A1 inh: ALDH1A1 (human) enzyme inhibition | Purified ALDH1A1, NADH fluorescence, propionaldehyde substrate | P00352 | Potency, µM (series often up to 75.3 µM), without a hit: top-dose activity, negative = inhibition, hits mostly inhibitors | 7.3% of 220,000 active | AID 1030;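 note: potency is the fitted concentration of half-maximal effect; plate controls were no enzyme wells and a reference inhibitor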
Target sequence (P00352 whole entry, looked up): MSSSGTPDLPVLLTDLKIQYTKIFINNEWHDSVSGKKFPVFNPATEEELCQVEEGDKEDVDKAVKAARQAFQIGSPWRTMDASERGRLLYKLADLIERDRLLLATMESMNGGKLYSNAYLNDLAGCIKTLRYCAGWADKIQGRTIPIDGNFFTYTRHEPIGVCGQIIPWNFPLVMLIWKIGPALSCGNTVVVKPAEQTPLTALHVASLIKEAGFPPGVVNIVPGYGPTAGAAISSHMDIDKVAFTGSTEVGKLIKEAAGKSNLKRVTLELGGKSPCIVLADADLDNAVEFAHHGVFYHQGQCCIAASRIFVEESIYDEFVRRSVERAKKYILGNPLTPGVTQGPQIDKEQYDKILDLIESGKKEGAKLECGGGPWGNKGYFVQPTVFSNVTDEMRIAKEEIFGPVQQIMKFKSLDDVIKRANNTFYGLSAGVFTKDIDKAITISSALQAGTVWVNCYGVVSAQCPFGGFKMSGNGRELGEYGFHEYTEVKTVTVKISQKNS
HPGD inh: blocks human HPGD enzyme activity | purified HPGD, NADH fluorescence kinetic, PGE2 substrate | Potency, µM, inactives show at the top dose activity change, negative = inhibition, actives largely listed as inhibitors | 4.3% of 150,000 active; note: potency is the fitted concentration of half-maximal effect
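NADH formation kinetics: reaction with 30 uM PGE2 and 1 mM NAD+ (final), 20 nM enzyme, Tris-HCl pH 8 with Tween 20, after 15 min compound preincubation at room temperature. Fluorescence change, last versus first of five reads.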
PNC inhibitor: blocks assembly of the perinucleolar compartment. activity change (PNC), negative = inhibition, % at 10 µM. 3.1% of 140,000 active. AID 2417. PC3M PTB-GFP, PNC prevalence imaging, 16 h; active compounds read low;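 active = readout at or below -70, meaning at least 70% loss of cells showing the perinucleolar compartment, a nuclear body marking cancer cells; inconclusive = readout between -30 and a set limit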;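 note: plate controls were DMSO wells for no effect and camptothecin positive control wells for full effect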
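PC3M cells stably expressing PTB-GFP, 750–1000 cells/well, treated 16 h at 37 °C with compound (23 nl of library stock), in duplicate. After paraformaldehyde fixation and Hoechst stain, imaged at 20x; PNC prevalence scored by image analysis.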
Starred values were filed as active, the others as inactive; ? = inconclusive; . = not tested or not shown; [ ] = dose if it differs, or a comment. Unless noted, calls come from the whole dose curve; as a rule, active = well fitted inhibition curve with a large enough effect (not every such curve was filed as active); inconclusive = small, poorly fitted or top-dose-only effect, or another doubt; inactive = no such curve, though single readings can be large or run the other way. Unless noted, % is set by controls: 0 for no effect and ±100 for the full control effect.

SMILES | ALDH1A1 inh | HPGD inh | PNC inhibitor
O=C(O)CCc1ccc(-c2ccccc2)o1 | 3.55µM* | -25.3% | ?
Cc1onc(-c2ccccc2Cl)c1C(=O)Nc1ccccc1N1CCOCC1 | ? | -14.0% | -7.3
O=C(NCCC1=CCCCC1)C(=O)c1c[nH]c2ccccc12 | ? | -15.2% | -22.1
Nc1nc(CC(=O)O)cs1 | -13.5% | -5.6% | .
O=C(NNC(=O)c1c(F)cccc1F)c1ccccc1-n1cccc1 | 6.9% | . | .
CCOC(=O)C1=C(C)Nc2nnnn2C1c1ccccc1Cl (configuration not stated) | 0.708µM* | -10.9% | -16.6
COc1c2c(cc3c1C(CC(=O)c1c(O)c(OC)c4occc4c1OC)[N+](C)(C)CC3)OCO2 (configuration not stated) | -12.1% | -7.4% | .
COc1ccc(C(=S)N2CCCC2)cc1 | 4.6% | -27.5% | 138.1
COC(=O)c1sc(NC(C)=O)c(C(=O)OC)c1C | ? | 31.6µM* | ?
CN(C)/C=C1\C(=O)ON=C1c1ccccc1 | -4.8% | . | .
CN1CCN(c2nc(-c3ccccc3)nc(-c3ccc(F)cc3)c2C#N)CC1 | 0.3% | . | .
N#Cc1ccccc1OC[C@H](O)CNCCNC(=O)Nc1ccccc1 | -6.1% | -3.4% | .
CC(C)(C)N1C(=O)[C@H]2[C@H]3[C@H](O)[C@H](O)C/C(=N/NC(=O)OCc4ccccc4)[C@@H]3CC[C@@H]2C1=O | -7.7%[13.5 µM] | . | .
O=[N+]([O-])c1ccc(Cl)cc1Cl | -0.8% | -1.6% | .
C=CCN1C(=O)CSc2ccc(C(=O)NCc3cccs3)cc21 | 8.91µM* | . | .
Cc1ccc(-n2c(C)cc(/C=N/NC(N)=S)c2C)cc1 | ? | -6.2% | -28.6
COc1ccc(N2CCN(Cc3nc4c(c(=O)n(C)c(=O)n4C)n3CC(C)=O)CC2)cc1 | 7.7% | -3.0% | -8.7
CSc1cccc(NC(=O)Cc2ccccc2[N+](=O)[O-])c1 | 35.5µM* | . | .
Cc1ccc(OCCCCN2CCCC(C)C2)c([N+](=O)[O-])c1 (configuration not stated) | 31.6µM* | . | .
COC(=O)c1cnn(-c2cc(Oc3ccccc3)ncn2)c1N | ? | . | -26.1
CC(NC(=O)Cn1cnc([N+](=O)[O-])n1)c1ccccc1 (configuration not stated) | 2.3% | 4.1% | 22.3
COc1ccc(S(=O)(=O)N(C)C)cc1NC(=O)COC(=O)c1nn(C)c(=O)c2ccccc12 | -11.9% | . | .
CSCCC(NC(=O)c1cccc(C)c1)C(=O)OCC(=O)NC(=O)c1cccn1C (configuration not stated) | 2.7% | . | -11.3
CC1CN(C(=O)C(C)Sc2nc3ccccc3s2)CC(C)O1 (configuration not stated) | ? | 28.2µM* | -0.9
CC(C)CN(C#N)c1nc(N2CCOCC2)nc(N2CCOCC2)n1 | 7.94µM* | -11.3% | ?
SMILES | ALDH1A1 inh | HPGD inh | PNC inhibitor
O=C(Nc1ccc(N2CCOCC2)nc1)c1ccccc1Cl | 7.2% | . | .
Cc1ccc(Cn2c(SC3CCOC3=O)nc3ccccc3c2=O)cc1 (configuration not stated) | ? | -9.4% | 103.1
Cc1cc(NNC(=O)c2cccc(C(F)(F)F)c2)nc2c1c(C)nn2C | 13.2% | . | .
COc1ccc(N2CCN(C(=S)Nc3cc(C)cc(C)c3)CC2)cc1 | -6.7% | -6.5% | -106.0*
COc1ccccc1NC(=S)NC(NC(=O)CC(C)C)C(Cl)(Cl)Cl (configuration not stated) | 3.4% | . | .
Cc1onc(-c2ccccc2)c1C(=O)OCC(=O)NCc1ccc(F)cc1 | -3.6% | . | .
CCc1ccc(-n2c(CSc3nnnn3-c3ccccc3)nc3ccccc3c2=O)cc1 | 1.41µM* | -10.9% | 27.1
CN1CCC(Oc2ccccc2Sc2ccc(C(F)(F)F)cc2)CC1 | ? | -4.7% | -10.9
CC1=CC(C)(C)N(S(=O)(=O)c2ccc(C)cc2)c2cc(C)ccc21 | -1.4% | -18.1% | -95.2*
O=C(Nc1ccc(Cl)cc1F)c1ccccc1Br | 4.2% | 15.8µM* | -81.1*
COc1ccc(C(=O)NCCC2=CCCCC2)cc1OC | -10.1% | -17.6% | 24.9
CC1=CC(C)(C)NC(=S)N1c1ccc(C)cc1 | 3.6% | -1.1% | ?

Compound activity deposited in PubChem BioAssay by National Center for Advancing Translational Sciences (NCATS).
